Assay results from PubChem BioAssay AID463173 (ICCB-Longwood Screening Facility, Harvard Medical School, 2010).
Out of some 52,000 compounds screened, about 1,700 (3.3%) were called active. The full list was thinned out, with actives kept by preference. Unmarked numbers belong to inactive results. Cut-off read from the data, not from the text of the source: active = survival mostly below about 52% (no sharp cut-off); inactive = mostly above about 56%.

Test system: Wild type
Assay: growth inhibition of S. aureus wild type versus tarO mutant, primary screen, teichoic acid synthesis inhibitors, RN4220, OD600 (AID 463173)
Conditions: S. aureus RN4220 wild type/DeltatarO growth, OD600, 18 h, active compounds read low, screened at 18.75 µg/mL (by protocol)

SMILES | survival
COc1ccc(C)c(N2C(=O)CC(N3CCN(c4ccc(F)cc4)CC3)C2=O)c1 (configuration not stated) | 109%
Cc1ccc(CSc2oc(-c3cccs3)nc2S(=O)(=O)c2ccc(C)cc2)cc1 | 128%
O=c1[nH]c2cc3c(cc2cc1CN(CCN1CCOCC1)C(=S)Nc1ccccc1)OCCO3 | 109%
COc1cccc(C2C=C(c3ccccc3)Nc3c(C(=O)Nc4ccccc4)cnn32)c1OC (configuration not stated) | 64%
CCOC(=O)CSc1nc2c(sc3ccccc32)c(=O)n1CCO | -6% (active)
COc1ccc(-c2[nH]ncc2C(=O)NCc2cccc(F)c2)cc1 | 78%
Cc1nc(-c2cccc(F)c2)sc1CCNC(=O)C(=O)Nc1ccc2c(c1)OCCO2 | 68%
COc1ccc(Br)cc1S(=O)(=O)Nc1cc(-c2cn3ccccc3n2)ccc1C | 63%
CCC(C(=O)Nc1cccc(C#N)c1)n1nc(-c2ccccc2)ccc1=O (configuration not stated) | 79%
COc1ccc(-c2nnc(SCC(=O)Oc3c(C)cccc3C)o2)cc1OC | 117%
O=C(CN(C(=O)c1csnn1)c1ccccc1)NCc1ccc2c(c1)OCO2 | 114%
COc1ccc(CCNc2nc(-c3ccc(Cl)cc3)cc(C(F)(F)F)n2)cc1OC | 18% (active)
CCOc1ccc(OCC)c(NC(=O)c2cc(CN3CCOCC3)on2)c1 | 72%
CCc1nc(-c2cc(S(=O)(=O)N3CCN(c4ccccc4OC)CC3)ccc2OC)no1 | 69%
COc1cc(NC(=O)CNC(=O)Cn2ccc3ccccc3c2=O)cc(OC)c1OC | 130%
COCCNC(=O)C(=O)NCC(c1ccc2c(c1)OCO2)N1CCOCC1 (configuration not stated) | -3% (active)
CCCN(CCC)CCNC(=O)c1cc2c(-c3ccc(Cl)cc3)nn(C)c2s1 | 81%
Cc1cc(C)cc(Nc2cc(C)nc3nc(-c4ccco4)nn23)c1 | 78%
CCOC(=O)c1cccc(Nc2c3c(nc4ccccc24)CCC3)c1 | 73%
O=C1N(Cc2ccccc2)c2ccccc2C1(O)c1c[nH]c2ccccc12 (configuration not stated) | 67%
CCCc1cc(=O)[nH]c(Nc2ccc(O)cc2C)n1 | 110%
Cc1ccc(-n2nnc(-c3nc(-c4cccs4)no3)c2N)cc1C | 100%

SMILES | survival
O=C1CCCC2=C1C(c1ccc3c(c1)OCO3)c1c([nH]c(=O)[nH]c1=O)N2 (configuration not stated) | 111%
CCCCCNC(=O)C(=O)NCC(c1ccc2c(c1)OCO2)N1CCOCC1 (configuration not stated) | 68%
COc1ccccc1NC(=O)C1=C(C)Nc2c(C(=O)Nc3cccc(C)c3)cnn2C1c1ccccc1Cl (configuration not stated) | -6% (active)
COc1ccc(C(=O)NCC(c2ccco2)S(=O)(=O)c2ccc(F)cc2)cc1 (configuration not stated) | 74%
COc1ccc(C(=O)/C=C/c2cn(CC(O)CN(CC(C)C)CC(C)C)c3ccccc23)cc1OC (configuration not stated) | 60%
Cc1cccc(N2CCN(Cc3nnc(-c4ccccc4C)o3)CC2C)c1 (configuration not stated) | 21%
O=S(=O)(Cc1ccccc1)N1CCC(c2nc(-c3cccs3)no2)CC1 | 110%
CC1CCN(CC(=O)N2CCCc3c2c(=O)oc2ccc(OCc4ccccc4)cc32)CC1 | 86%
COc1ccccc1CNC(=O)CSc1ncc2c(n1)-c1cc(Cl)ccc1N(Cc1ccccc1)S2(=O)=O | 73%
CCOc1ccccc1Nc1sc(C(=O)c2ccc(Cl)cc2)c(N)c1S(=O)(=O)c1ccccc1 | 19%
Cc1ccc(NC(=O)/C=C/c2ccccc2Cl)cc1Cl | 97%
COC(=O)c1scc(-c2ccc(C)cc2)c1S(=O)(=O)N1CCN(c2ccccc2)CC1 | 64%
CCOC(=O)c1cnc2ccc(OC)cc2c1NCCc1ccc(OC)c(OC)c1 | 78%
CCSc1nc2sc3c(c2c(=O)n1-c1ccc(C)cc1)CCCC3 | 0% (active)
COc1cccc(-n2c(C)nc3c(cnn3-c3ccc(C)c(C)c3)c2=O)c1 | 54%
Cc1ccc(Cl)cc1N1CCN(C(=O)C2CCN(Cc3nc(-c4cccc(Cl)c4)oc3C)CC2)CC1 | -4% (active)
COc1ccc(-c2nnc(SCC(=O)Nc3cccc(C(F)(F)F)c3)nc2-c2ccc(OC)cc2)cc1 | 79%
CCOC(=O)c1ccc(CN(Cc2ccc(F)cc2)S(=O)(=O)c2ccc(F)cc2)cc1 | 68%
O=[N+]([O-])c1ccc(O)c(-c2ccnc3cc(-c4ccccc4)nn23)c1 | 29%
Oc1cc2ccsc2c2ccccc12 | 18% (active)
COc1ccc(-c2noc(CCC(=O)N(C)c3ccccc3C)n2)cc1 | 71%
Cc1ccc(NC(=O)c2cc(S(=O)(=O)N3CCCCC3)c[nH]2)cc1N(C)C | 87%

SMILES | survival
CCOC(=O)Cn1c(=O)n(CC2CCCO2)c2nc(-c3ccccc3)nc(C(N)=O)c21 (configuration not stated) | 56%
CCOc1ccccc1NC(=O)CSC1=Nc2ccccc2C2=NC(CC(=O)NC3CCCCC3)C(=O)N12 (configuration not stated) | 81%
COc1ccc(NS(=O)(=O)c2ccc3c(c2)n(C)c(=O)c(=O)n3C)cc1Cl | 77%
CCN(Cc1ccccc1)C(=O)c1cc2c(s1)-c1c(C)cccc1OC2 | 71%
Cc1ccccc1C(=O)NC1CCN(CC(=O)NC2CCCCC2)CC1 | 98%
O=C(CC(c1ccccc1)c1cc(Br)ccc1O)NCC1(c2ccccc2)CCCC1 (configuration not stated) | 63%
COC(=O)c1sc(-c2ccccc2)cc1NC(=O)Nc1ccc(Cl)cc1 | 4% (active)
COc1ccccc1OCCCCn1c(C2CC(=O)N(c3ccccc3Cl)C2)nc2ccccc21 (configuration not stated) | 85%
COc1ccc(-c2noc(CSc3nc4ccc(C)cc4[nH]3)n2)cc1 | 47%
Cc1ccc(S(=O)(=O)NCC(c2ccc(N(C)C)cc2)N2CCc3ccccc32)cc1 (configuration not stated) | -2% (active)
Cc1cccc(N2CCN(C(=O)CCS(=O)(=O)c3ccc4c(c3)CC(=O)N4C)CC2C)c1 (configuration not stated) | -4% (active)
COCCCN(Cc1ccco1)C(=O)c1cc2c(s1)-c1ccccc1OC2 | 12% (active)
CCc1ccc(OC(C)c2nc(-c3ccc(-n4cccc4)cc3)no2)cc1 (configuration not stated) | -4% (active)
Cn1c(=O)oc2cc(S(=O)(=O)N3CCCC(C(=O)NCCc4ccc(Cl)cc4)C3)ccc21 (configuration not stated) | 90%
Cc1ccc(-n2nc(C(=O)Nc3ccc(C)c(F)c3)c(=O)n(C)c2=O)cc1 | 68%
CCOc1ccccc1C(=O)N(Cc1cc(OC)c(OC)c(OC)c1)c1ccccn1 | 82%
COc1ccccc1NC(=O)Cn1nc2c3cc(F)ccc3n(Cc3cccc(C)c3)cc-2c1=O | -4% (active)
Cc1nn(-c2ccccc2)c2sc(C(=O)Nc3cccc(Br)c3)cc12 | 36%
Cc1nc2cc(C(F)(F)F)ccc2n1C1CCN(C(=O)C2CC2)CC1 | 95%
N#Cc1c(-n2ncnc2-c2ccccc2C(F)(F)F)sc2c1CCCCC2 | 4% (active)
CCCCOc1ccccc1Cn1c(=O)sc2ccccc21 | -4% (active)
Cc1cccc(S(=O)(=O)c2cn(Cc3ccccc3)c3cc(N4CCCCC4C)c(F)cc3c2=O)c1 (configuration not stated) | 71%

SMILES | survival
COc1cc(C(=O)n2nc(C)c(Sc3ccc(Cl)cc3)c2C)cc(OC)c1OC | 47%
CC1Cc2ccccc2N1S(=O)(=O)c1nnc(NC(=O)c2cccc(F)c2)s1 (configuration not stated) | 10% (active)
CCN(C(=O)Cn1nc(Cc2ccncc2)c2ccccc2c1=O)c1ccc(OC)cc1 | 74%
Cc1ccc(C(=O)NCC(c2ccc3c(c2)OCO3)N2CCN(c3ccc(F)cc3)CC2)cc1 (configuration not stated) | 68%
CCOc1cc(CNc2ccc(C(=O)O)cc2)ccc1OCc1ccccc1 | 57%
COCCn1c(SCC(=O)Nc2sc(C)c(C)c2C#N)nnc1C(C)C | 103%
C/C(=N/OCC(=O)Nc1sc2c(c1C#N)CCCC2)c1cccs1 | 111%
CCC1CN(S(=O)(=O)c2cc(-c3cc(C)no3)ccc2OC)c2cc(C)ccc2O1 (configuration not stated) | 120%
N#CCCSCc1ccc(C(=O)O)o1 | 107%
Cc1ccc(-c2nn(-c3ccccc3)c3c2cnc2ccccc23)cc1C | 68%
CC(C)(C)C1CCc2c(sc(NC(=O)c3ccccc3F)c2C(=O)N2CCCCC2)C1 (configuration not stated) | -3% (active)
CCOc1ccc(NC2SC(=O)N(Cc3ccccc3)C2=O)cc1 (configuration not stated) | 72%
Cc1cccc(C)c1Nc1c(-c2ccccn2)nc2c(C)cccn12 | 77%
Cc1ccc(Nc2cc(-c3ccccc3)nc(C)n2)cc1 | 37%
Cc1sc2ncn(CC(=O)Nc3cccc(C(F)(F)F)c3)c(=O)c2c1S(=O)(=O)N1CCN(C)CC1 | 75%
CC(C)N(C(=O)Cn1cc(SCC(=O)Nc2ccccc2F)c2ccccc21)C(C)C | 86%
CCCOc1ccc(-c2cccc(NS(=O)(=O)c3ccc(CC)cc3)c2)nn1 | 69%
Cc1c(C(=O)O)oc2c1-c1nn(Cc3ccc(Cl)cc3)cc1CC2 | 77%
COC(=O)c1c(NC(=O)c2ccccc2C(=O)O)sc2c1CCCC2 | 110%
COc1ccc2[nH]cc(CCN=C(NC(=O)c3ccccc3C)Nc3nc(C)cc(C)n3)c2c1 | 41%
COc1ccc(S(=O)(=O)NCCc2csc3nc(-c4ccccc4)nn23)cc1OC | 71%
